# Most compounds without a hit are left out; they make up all but 1.9% or so of the library.
# PG9 binder = binds the HIV-1 gp120 antibody PG9. TR-FRET gp120-PG9 antibody binding. inhibition, % at 6.7 µM. actives 0.43% (n = 360,000). AID 624416; in the data active means inhibition above about 8.5%
# aDG glyco up = increases alpha dystroglycan glycosylation; Pro5-aDG cells, alpha-DG glycosylation AlphaScreen (IIH6); 0% Pro5, 100% B10-LARGE cell signal; activation, % at 10 µM; actives 0.22% (n = 360,000); AID 624168;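 active means activation of at least 8% versus controls, or a plate z-score of at least 8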;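 further: Pro5 are CHO cells carrying HIG-tagged alpha-DG that lacks glycosylation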
# NCF1 inh = blocks human p47phox regulatory protein of NADPH oxidases. P14598. p47phox/p22phox peptide binding, fluorescence polarization, 2 h. inhibition, % at 24.7 µM. actives 0.53% (n = 220,000);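 active means inhibition above about 30%, limit read from the data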
# EBNA-1 inhibitor = blocks EBNA-1 binding to DNA; actives 0.34% (n = 300,000); EBNA-1 DNA binding, fluorescence polarization; inhibition, % at 14.8 µM; in the data active means inhibition above about 28%
# NR1D1 modulator = modulators of human Rev-erb alpha DNA binding | P20393 | Rev-erbα–FITC-DNA binding, fluorescence polarization, 90 min | activity, % at 10 µM | actives 0.79% (n = 370,000) | AID 1259318;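 active means activity above about 14%, limit read from the data; passing the limit was not always enough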
# ZTA counter = ZTA (EBV) inhibition in EBNA-1 counter-screen | inhibition, % at 11 µM | actives 0.15% (n = 320,000) | AID 2234 | ZTA-DNA binding, fluorescence polarization | P03206; in the data active means inhibition above about 33%
# Target sequence (P03206 whole entry, looked up): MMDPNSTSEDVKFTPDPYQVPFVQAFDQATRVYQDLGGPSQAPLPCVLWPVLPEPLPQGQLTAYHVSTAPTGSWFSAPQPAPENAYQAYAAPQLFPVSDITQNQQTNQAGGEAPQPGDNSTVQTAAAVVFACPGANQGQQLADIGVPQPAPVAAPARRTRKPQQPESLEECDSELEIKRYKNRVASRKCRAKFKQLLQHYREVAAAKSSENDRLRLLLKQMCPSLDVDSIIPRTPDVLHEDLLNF
# NR1D1 mod conf = Rev-erb alpha (human) modulation, hit confirmation. shares compounds with NR1D1 modulator. Rev-erb alpha FITC-DNA binding, fluorescence polarization, 90 min. activation, % at 25 µM. actives 61% (n = 3,000). AID 1259319;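 active means activation at or above a set limit, or at least 3 SD above the negative control mean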
# RORg counter = RORgamma DNA-binding activity, dose-response counter-screen | actives 8% (n = 910) | IC50, µM | purified RORgamma protein-FITC-DNA binding, fluorescence polarization | AID 1259320 | shares compounds with NR1D1 modulator;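 active means Compounds whose fitted half-maximal concentration for disrupting protein-DNA binding is below 10 micromolar; the record names Rev-erb in its text, so the target is in doubt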
# A number is an active result; - = inactive; . = not tested or not shown.
SMILES,PG9 binder,aDG glyco up,NCF1 inh,EBNA-1 inhibitor,NR1D1 modulator,ZTA counter,NR1D1 mod conf,others
CC(=O)c1ccc(NC(=O)COC(=O)c2ccccc2N=Nc2ccc(N(C)C)cc2)cc1,-,-,-,-,-,-,.,
Cc1nn(CCC(=O)NNC(=O)Nc2ccc(Cl)cc2)c(C)c1[N+](=O)[O-],.,.,.,.,-,.,.,
CCCCN(CCCC)c1nc2ccccc2nc1C(C#N)C(=O)NCCCOC (stereo not given),-,-,-,-,69,-,-,
CN(C)c1ccc(N=Nc2ccccc2C(=O)OCC(=O)N(C)c2ccccc2)cc1,-,-,-,-,22.5,-,23.3,
O=C(Nc1ccccc1)Nc1nc2ncccn2c1-c1ccc(F)cc1,.,.,.,.,-,.,.,
CC(=O)Nc1ccc(NC(=O)COC(=O)/C=C/c2ccc3c(c2)OCO3)cc1,-,-,.,.,-,-,.,
CCOC(=O)c1c(-c2ccccc2)csc1NC(=O)/C(C#N)=C/c1ccc(O)c(OC)c1,-,-,-,-,26.3,-,36.5,RORg counter=-
COc1ccc(C2CC(c3cccs3)=NN2C(=O)CSC2=NCCS2)cc1 (stereo not given),-,-,.,-,14,-,-,
CCNC(=O)NC(=O)C(C)OC(=O)c1oc2ccc(OC)cc2c1C (stereo not given),-,-,-,-,23,-,-,
O=C1c2ccccc2C(Nc2ccc(S(=O)(=O)N3CCCCC3)cc2)N1c1ccccn1 (stereo not given),-,-,.,-,25,-,21,
O=C(C(=O)N1CCCCCC1)c1c[nH]c2ccccc12,-,-,.,.,-,.,.,
C#CCN(CC=C)Cc1ccc(OC)cc1OC,.,.,.,.,-,.,.,
Cc1cc(NC(=O)CSc2nc3ccccc3c(=O)n2-c2ccccc2)no1,-,-,-,-,27,-,-,
CC1(Cc2ccccc2C#N)C(=O)Nc2ccc(OC(F)(F)F)cc21 (stereo not given),-,-,.,.,28,.,26,
Cc1cc2nc(/C(C#N)=C\c3ccc(-c4ccccc4C(=O)O)o3)[nH]c2cc1C,-,-,.,-,41.8,-,29.9,
CCCC(C(=O)NC1CCCC1)N(Cc1ccc(F)cc1)C(=O)c1snc(C(N)=O)c1N (stereo not given),-,-,.,-,-,-,.,
CNS(=O)(=O)c1cc(Cl)ccc1Sc1ccccc1C(=O)O,-,-,-,-,-,-,.,
N#CCSc1nnc(-c2sc3ccccc3c2Cl)o1,-,-,-,-,-,-,.,
COc1ccc(C(=O)N2CC3(CC(c4cccc([N+](=O)[O-])c4)=NO3)C[C@H]2C(=O)NCC(N)=O)cc1 (stereo not given in full),-,-,-,-,-,-,.,
CC(=O)c1cc(-c2ccccc2-c2ccccc2)c(=O)n2c1CCC2,.,.,.,.,-,.,.,
CC1=Nc2ccccc2/C1=C/c1sc(=S)n(-c2cccc(C(=O)O)c2)c1O,-,-,-,.,48,.,52,RORg counter=-
COc1ccc(C)c2sc(=NC(=O)c3cccc(N4C(=O)CCC4=O)c3)n(C)c12,-,-,-,-,43,-,23,
COc1ccc(/C=C2\CC3(OC(=O)c4ccc(F)cc4)CCCN2C3)cc1 (stereo not given),.,.,.,.,-,.,.,
CC(C)c1ccc(S(=O)(=O)c2nnn3c2nc(NCC2CCCO2)c2ccccc23)cc1 (stereo not given),.,-,.,-,.,-,.,
O=C(O[C@H]1CC[C@@]23CCCN2C(=O)CCC[C@H]3C1)N1CCOCC1,.,.,.,.,-,.,.,
SMILES,PG9 binder,aDG glyco up,NCF1 inh,EBNA-1 inhibitor,NR1D1 modulator,ZTA counter,NR1D1 mod conf,others
CCNC(=S)NNC(=O)CSc1nnc(-c2ccccc2)n1-c1ccc(Cl)cc1,.,.,.,.,-,.,.,
CCOC(=O)c1c(-c2ccccc2)csc1NC(=O)/C(C#N)=C/c1ccc(OC)c(OC)c1,-,-,-,-,-,-,.,
COc1cc(S(=O)(=O)N(Cc2cccs2)CC2CCCO2)ccc1-n1cnnn1 (stereo not given),-,-,-,-,-,-,.,
COc1cc(NC(=O)CSc2nc3ccccc3cc2Cc2ccccc2)cc(OC)c1,-,-,-,-,-,-,.,
COc1ccc(NC(=O)c2sc3nc(N4CCCC4)c4c(c3c2N)CC(C)(C)OC4)c(OC)c1,-,-,.,-,53.3,-,29.8,RORg counter=-
CSc1nc(N)c(C(=O)NC2CCCCC2)s1,-,-,-,-,23.0,-,-,
CCCCCCNC(=O)C(C#N)c1nc2ccccc2nc1N1CCOCC1 (stereo not given),-,-,-,-,40,-,34,RORg counter=-
CC(=O)N[C@@H](C=O)[C@@H](O)[C@@H](O)[C@H](O)CO,.,.,.,.,-,.,.,

# Bioassay records deposited in PubChem by several laboratories.
